Experimental data taken from the supplement of paper PMC11732987, “Enantioselective OTUD7B fragment discovery through chemoproteomics screening and high-throughput optimisation” (Communications Chemistry, 2025).

How the values were obtained:
Experiment in all cases: log2 ratio of Biotin-Ahx-Ub-VS probe labelling (fragment/DMSO); higher = less target engagement (more negative = stronger competition), active = hit call of the paper (q ≤ 0.05, log2 ratio ≤ -1)
Conditions in all cases: compound concentration: 200 uM; treatment time: 3 h
[1] = biological target: T1, USP19 (UniProt O94966)
T1 sequence (whole entry): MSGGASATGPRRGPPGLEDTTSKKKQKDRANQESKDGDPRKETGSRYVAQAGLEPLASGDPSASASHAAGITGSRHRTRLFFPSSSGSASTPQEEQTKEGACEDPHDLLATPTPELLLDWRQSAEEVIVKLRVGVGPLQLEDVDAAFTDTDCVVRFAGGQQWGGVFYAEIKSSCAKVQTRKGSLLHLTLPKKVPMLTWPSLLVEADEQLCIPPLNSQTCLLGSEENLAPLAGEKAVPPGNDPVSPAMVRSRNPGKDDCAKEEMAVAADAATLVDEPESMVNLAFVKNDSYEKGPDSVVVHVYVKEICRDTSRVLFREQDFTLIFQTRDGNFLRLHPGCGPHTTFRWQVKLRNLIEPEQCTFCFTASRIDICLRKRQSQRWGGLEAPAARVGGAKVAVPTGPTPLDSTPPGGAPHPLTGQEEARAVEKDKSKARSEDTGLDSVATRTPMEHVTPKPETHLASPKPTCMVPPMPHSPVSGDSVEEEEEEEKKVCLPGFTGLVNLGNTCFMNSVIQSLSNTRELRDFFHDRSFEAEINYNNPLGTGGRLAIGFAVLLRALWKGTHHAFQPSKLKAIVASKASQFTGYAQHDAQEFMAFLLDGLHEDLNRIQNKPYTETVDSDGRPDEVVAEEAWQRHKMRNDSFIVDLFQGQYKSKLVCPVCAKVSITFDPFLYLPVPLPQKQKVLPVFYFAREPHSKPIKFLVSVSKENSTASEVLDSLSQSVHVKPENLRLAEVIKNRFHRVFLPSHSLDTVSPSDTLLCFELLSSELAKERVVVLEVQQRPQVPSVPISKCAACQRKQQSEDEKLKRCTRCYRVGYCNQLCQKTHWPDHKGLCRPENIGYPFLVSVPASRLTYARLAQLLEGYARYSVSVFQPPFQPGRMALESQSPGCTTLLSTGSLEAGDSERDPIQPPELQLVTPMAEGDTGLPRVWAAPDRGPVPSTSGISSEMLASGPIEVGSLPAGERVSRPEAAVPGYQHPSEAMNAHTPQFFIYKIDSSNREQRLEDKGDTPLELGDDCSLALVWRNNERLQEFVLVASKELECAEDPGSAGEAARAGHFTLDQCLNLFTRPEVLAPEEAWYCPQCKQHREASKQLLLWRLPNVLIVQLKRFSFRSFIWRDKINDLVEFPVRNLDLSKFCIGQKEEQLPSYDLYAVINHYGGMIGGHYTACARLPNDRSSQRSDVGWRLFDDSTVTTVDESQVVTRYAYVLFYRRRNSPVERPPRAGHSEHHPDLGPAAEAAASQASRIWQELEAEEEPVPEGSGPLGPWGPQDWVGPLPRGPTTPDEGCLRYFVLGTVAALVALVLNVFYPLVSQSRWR
Summary of the method: (§1)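 HEK293T lysate, 495 µg per sample in Tris/CHAPS/IGEPAL buffer with protease inhibitors, was treated in triplicate with fragment at 200 µM or vehicle for 3 h and then with Biotin-Ahx-Ub-VS at 0.5 µM final for 1 h. Labelled DUBs were NeutrAvidin-enriched, digested with LysC and trypsin, and run by diaPASEF LC-MS/MS. Spectronaut label-free quantities were global-median-normalised, and values are average log2 fragment/vehicle ratios by unpaired t-test on proteins with ≥2 unique peptides.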

[2] = biological target: T2, USP22 (UniProt Q9UPT9)
T2 sequence (whole entry): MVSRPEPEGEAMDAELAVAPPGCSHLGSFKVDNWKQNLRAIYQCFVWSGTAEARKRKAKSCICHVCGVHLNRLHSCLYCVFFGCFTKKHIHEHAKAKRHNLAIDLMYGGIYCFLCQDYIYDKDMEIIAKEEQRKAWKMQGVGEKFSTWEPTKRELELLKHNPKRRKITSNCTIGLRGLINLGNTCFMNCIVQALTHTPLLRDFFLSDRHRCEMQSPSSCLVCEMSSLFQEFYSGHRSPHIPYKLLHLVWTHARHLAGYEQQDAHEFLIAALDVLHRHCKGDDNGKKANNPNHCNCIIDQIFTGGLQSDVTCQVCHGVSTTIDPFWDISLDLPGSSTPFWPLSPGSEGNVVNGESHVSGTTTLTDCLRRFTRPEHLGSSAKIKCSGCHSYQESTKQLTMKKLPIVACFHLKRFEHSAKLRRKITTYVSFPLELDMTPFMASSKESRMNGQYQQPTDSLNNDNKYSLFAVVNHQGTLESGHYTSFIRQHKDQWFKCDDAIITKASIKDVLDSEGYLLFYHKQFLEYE
Summary of the method: as §1

[3] = biological target: USP24 (UniProt Q9UPU5)
Sequence of USP24 (Q9UPU5 whole entry): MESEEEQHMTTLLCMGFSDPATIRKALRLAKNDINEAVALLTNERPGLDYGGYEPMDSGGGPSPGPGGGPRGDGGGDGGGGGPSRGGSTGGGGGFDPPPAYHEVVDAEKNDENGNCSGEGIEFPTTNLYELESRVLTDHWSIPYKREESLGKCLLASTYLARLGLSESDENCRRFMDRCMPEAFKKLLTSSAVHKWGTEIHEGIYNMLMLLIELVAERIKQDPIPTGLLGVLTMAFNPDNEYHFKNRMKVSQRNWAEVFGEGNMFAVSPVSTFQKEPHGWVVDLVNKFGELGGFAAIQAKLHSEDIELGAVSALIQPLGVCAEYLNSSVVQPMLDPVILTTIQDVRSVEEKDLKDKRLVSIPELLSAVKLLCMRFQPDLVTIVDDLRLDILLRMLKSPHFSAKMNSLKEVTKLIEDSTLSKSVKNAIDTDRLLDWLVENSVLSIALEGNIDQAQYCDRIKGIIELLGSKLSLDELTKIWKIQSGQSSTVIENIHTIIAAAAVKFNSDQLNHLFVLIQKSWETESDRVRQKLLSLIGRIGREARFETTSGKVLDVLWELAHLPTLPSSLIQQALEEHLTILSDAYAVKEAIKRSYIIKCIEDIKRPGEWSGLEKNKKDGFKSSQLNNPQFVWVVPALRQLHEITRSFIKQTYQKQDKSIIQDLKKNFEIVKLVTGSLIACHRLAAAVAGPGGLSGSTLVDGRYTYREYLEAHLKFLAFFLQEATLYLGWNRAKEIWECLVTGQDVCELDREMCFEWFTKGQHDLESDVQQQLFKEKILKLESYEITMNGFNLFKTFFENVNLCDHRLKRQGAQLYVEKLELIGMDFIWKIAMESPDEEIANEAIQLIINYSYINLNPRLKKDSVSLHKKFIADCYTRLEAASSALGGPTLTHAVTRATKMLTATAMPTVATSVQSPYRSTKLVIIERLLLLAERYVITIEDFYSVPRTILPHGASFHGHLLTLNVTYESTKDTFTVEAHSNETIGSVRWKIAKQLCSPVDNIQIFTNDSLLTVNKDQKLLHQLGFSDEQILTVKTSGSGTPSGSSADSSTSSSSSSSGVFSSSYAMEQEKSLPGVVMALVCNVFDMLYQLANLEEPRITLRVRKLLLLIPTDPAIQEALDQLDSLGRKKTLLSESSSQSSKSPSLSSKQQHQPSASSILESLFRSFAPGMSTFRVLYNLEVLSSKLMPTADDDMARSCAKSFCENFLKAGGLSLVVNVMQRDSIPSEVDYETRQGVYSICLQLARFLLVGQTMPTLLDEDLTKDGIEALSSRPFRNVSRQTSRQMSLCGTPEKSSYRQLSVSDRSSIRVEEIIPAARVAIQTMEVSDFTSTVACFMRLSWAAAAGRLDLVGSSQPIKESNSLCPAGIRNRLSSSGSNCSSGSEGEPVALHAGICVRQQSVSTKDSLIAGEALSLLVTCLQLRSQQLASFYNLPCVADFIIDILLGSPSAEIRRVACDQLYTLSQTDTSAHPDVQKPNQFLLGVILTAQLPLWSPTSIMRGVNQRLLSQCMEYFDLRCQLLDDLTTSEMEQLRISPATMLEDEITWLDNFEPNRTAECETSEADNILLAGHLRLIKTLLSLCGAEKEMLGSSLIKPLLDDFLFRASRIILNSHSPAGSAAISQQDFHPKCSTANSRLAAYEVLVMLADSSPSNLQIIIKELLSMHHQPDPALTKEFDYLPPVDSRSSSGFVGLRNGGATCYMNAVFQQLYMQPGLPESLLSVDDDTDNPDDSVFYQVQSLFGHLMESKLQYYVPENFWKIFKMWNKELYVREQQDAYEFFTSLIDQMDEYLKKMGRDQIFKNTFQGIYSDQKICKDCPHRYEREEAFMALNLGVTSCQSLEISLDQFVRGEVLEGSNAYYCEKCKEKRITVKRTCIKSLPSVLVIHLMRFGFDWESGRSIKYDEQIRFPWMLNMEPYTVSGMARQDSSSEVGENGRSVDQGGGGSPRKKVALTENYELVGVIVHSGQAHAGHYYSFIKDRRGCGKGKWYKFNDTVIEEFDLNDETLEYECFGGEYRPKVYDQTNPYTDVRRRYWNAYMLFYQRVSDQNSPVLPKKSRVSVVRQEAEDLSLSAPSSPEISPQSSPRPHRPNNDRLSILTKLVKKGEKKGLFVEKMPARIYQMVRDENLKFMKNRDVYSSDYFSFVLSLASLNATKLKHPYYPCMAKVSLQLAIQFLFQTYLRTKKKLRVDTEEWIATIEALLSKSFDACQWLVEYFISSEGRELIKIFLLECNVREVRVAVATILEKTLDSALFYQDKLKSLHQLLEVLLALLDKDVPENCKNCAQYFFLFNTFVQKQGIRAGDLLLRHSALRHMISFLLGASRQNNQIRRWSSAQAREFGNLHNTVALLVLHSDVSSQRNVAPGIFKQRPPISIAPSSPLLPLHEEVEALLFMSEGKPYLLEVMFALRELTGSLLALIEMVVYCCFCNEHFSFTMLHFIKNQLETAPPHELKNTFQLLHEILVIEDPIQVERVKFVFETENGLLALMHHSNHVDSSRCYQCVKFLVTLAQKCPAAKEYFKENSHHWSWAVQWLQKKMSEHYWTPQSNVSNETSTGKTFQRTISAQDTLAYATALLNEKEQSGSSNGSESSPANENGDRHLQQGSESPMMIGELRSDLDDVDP
Summary of the method: as §1

[4] = biological target: T3, USP25 (UniProt Q9UHP3)
T3 sequence (whole entry): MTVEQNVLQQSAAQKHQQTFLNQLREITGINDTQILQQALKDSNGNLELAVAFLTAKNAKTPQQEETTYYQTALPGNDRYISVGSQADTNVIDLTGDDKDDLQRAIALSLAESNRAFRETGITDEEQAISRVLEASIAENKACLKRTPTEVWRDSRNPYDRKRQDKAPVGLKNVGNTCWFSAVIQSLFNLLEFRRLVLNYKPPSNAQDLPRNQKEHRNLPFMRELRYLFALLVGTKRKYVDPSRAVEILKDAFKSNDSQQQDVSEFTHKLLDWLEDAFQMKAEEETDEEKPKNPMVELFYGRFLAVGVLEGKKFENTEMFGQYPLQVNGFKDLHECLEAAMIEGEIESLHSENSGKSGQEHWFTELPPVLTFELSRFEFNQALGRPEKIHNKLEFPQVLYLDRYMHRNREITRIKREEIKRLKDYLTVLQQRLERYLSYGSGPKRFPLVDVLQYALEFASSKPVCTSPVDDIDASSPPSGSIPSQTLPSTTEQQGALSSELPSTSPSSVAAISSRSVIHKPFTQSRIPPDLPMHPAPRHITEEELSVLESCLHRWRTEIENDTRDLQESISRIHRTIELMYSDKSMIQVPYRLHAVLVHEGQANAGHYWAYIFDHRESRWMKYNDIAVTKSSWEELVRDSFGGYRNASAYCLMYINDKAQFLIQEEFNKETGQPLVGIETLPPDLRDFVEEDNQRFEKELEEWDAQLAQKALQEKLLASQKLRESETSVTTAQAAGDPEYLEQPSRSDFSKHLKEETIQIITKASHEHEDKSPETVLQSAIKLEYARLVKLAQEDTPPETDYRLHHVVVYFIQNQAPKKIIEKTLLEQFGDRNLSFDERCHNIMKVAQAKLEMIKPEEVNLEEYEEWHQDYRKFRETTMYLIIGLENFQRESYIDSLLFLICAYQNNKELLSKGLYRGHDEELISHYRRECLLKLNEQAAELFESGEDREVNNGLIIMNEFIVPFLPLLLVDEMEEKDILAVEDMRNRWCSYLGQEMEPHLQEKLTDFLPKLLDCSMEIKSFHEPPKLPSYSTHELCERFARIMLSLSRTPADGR
Summary of the method: as §1

[5] = biological target: T4, USP28 (UniProt Q96RU2)
T4 sequence (whole entry): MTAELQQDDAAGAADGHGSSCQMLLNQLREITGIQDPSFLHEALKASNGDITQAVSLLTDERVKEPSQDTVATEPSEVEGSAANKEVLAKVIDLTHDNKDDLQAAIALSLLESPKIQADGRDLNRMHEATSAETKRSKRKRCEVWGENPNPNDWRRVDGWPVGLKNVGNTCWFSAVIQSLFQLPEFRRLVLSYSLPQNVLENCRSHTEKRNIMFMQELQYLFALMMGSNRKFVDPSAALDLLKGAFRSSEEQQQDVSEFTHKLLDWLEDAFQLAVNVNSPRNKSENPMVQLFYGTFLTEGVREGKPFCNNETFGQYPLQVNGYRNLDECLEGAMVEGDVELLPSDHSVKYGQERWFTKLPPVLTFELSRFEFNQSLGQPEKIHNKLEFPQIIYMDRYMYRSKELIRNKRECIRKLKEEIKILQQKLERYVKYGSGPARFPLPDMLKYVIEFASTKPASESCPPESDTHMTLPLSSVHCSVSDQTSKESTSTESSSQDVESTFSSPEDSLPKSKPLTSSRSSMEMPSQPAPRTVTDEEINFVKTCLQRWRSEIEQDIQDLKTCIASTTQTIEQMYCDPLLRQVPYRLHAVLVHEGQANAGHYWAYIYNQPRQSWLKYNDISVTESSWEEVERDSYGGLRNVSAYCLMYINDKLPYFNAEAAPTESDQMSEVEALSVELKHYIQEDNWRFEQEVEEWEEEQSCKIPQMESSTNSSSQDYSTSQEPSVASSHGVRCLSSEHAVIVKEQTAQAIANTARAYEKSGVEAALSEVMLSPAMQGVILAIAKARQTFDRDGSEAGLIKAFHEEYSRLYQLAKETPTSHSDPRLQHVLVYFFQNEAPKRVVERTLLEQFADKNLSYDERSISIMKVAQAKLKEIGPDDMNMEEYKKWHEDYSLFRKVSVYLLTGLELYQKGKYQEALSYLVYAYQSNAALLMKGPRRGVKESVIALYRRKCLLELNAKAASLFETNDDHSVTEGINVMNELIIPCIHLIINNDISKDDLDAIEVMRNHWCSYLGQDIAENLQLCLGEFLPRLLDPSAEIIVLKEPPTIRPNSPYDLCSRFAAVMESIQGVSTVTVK
Summary of the method: as §1

Measured: log2 ratio of Biotin-Ahx-Ub-VS probe labelling

CCN1C(=O)C2CN(C(=O)CCl)CCN2C1=O (stereo not given)
inactive: [1] -0.175 | [2] 0.199 | [3] -0.0184 | [4] -0.141 | [5] -0.324
